From PubChem BioAssay
Most compounds without a hit are left out; they make up all but 3.5% or so of the library.
rCAG RNA binder: r(CAG) repeat RNA binding; TO-PRO-1 dye displacement fluorescence; inhibition, % at 3 µM; hit rate 1.3% among 370,000; AID 651821;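 active = inhibition above the plate cutoff, the mean of all test compounds on that plate plus 3 SD, cut at about 35% in these data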;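 also: 0% = DMSO alone and 100% = 100 µM mitoxantrone as full dye displacement; higher means more dye released from RNA so lower well fluorescence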
LEDGF integ inh: blocks HIV-1 LEDGF/p75-dependent DNA integration; AID 743269; hit rate 0.64% among 370,000; inhibition, % at 3.7 µM; TR-FRET IN-LEDGF/p75 DNA integration, Eu/Cy5;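 active = inhibition above the screen-wide mean plus 3 SD, cut at about 13% in these data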;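 also: signal is the Cy5 over europium emission ratio at 671 and 618 nm; 0% = plate median of compound wells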
DNMT1 inh: inhibitors of human DNMT1; DNMT1 molecular beacon, Hinp1I cleavage, fluorescence; inhibition (reported as % activation of signal), % at 10 µM; hit rate 0.83% among 360,000; AID 588458; in the data active = inhibition above about 50%
MBD2 DNA inh: MBD2-methylated oligo binding inhibition; AID 686964; hit rate 0.31% among 370,000; Q9UBB5; TR-FRET, MBD2 binding to methylated oligonucleotide; inhibition, % at 4.4 µM; in the data active = inhibition above about 13%
PG9 binder: PG9 antibody binding by small molecule; TR-FRET gp120-PG9 antibody binding; inhibition, % at 6.7 µM; hit rate 0.43% among 360,000; AID 624416; in the data active = inhibition above about 8.5%
UHRF1 binding: human UHRF1 methylated DNA binding inhibitors; UHRF1 binding to methylated oligo, TR-FRET; inhibition, % at 4.4 µM; hit rate 0.75% among 370,000; AID 687016; in the data active = inhibition above about 21%;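 also: UHRF1 SRA domain binding a hemimethylated CpG hairpin DNA probe; 0% = median of test compound wells and 100% = reference inhibitor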
DNMT1 inh conf: DNMT1 inhibition confirmation, single concentration | shares compounds with DNMT1 inh | DNMT1 molecular beacon HinP1I cleavage, fluorescence | inhibition, % at 10 µM | hit rate 8% among 2,300;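 active = average inhibition of at least 30% in the single-concentration confirmation test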
DNMT1 interf: beacon fluorescence artifact counter-screen | DNMT1 molecular beacon spectral interference counterscreen, fluorescence 485/520 | activation (fluorescence interference), % at 10 µM | hit rate 1% among 2,300 | shares compounds with DNMT1 inh | AID 602387;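 active = activation of at least 30% at 10 µM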;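 also: DNMT1 catalytic domain with a HinP1I cleavage step and a FAM/dabcyl DNA beacon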
rCAG bind conf: r(CAG) RNA repeat binding, confirmation | shares compounds with rCAG RNA binder | AID 652065 | hit rate 70% among 4,300 | inhibition, % at 3 µM | TO-PRO-1 dye displacement fluorescence;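 active = inhibition above a per-plate cutoff, the mean inhibition of sample wells plus 3 SD, cut at about 35% in these data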;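 also: loss of TO-PRO-1 fluorescence as compound displaces dye from 1x1 AA loop RNA; 0% = DMSO only wells and 100% = 100 µM mitoxantrone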
dCAG dye counter: disrupts DNA CAG TO-PRO-1 complex, flagging rCAG hits. shares compounds with rCAG RNA binder. d(CAG) DNA oligo TO-PRO-1 dye displacement, fluorescence. inhibition, % at 3 µM. hit rate 94% among 4,300. AID 652068;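 active = inhibition above its plate's cutoff, the mean test-well inhibition plus 3 SD, cut at about 4.8% in these data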;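 also: 0% = DNA dye mix with DMSO and 100% = 100 µM mitoxantrone; hits displace the dye from DNA and so lower well fluorescence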
* = called active by the depositor.

COc1ccc(N2C(=O)/C(=C/c3ccc(C)o3)C(=O)NC2=S)cc1 was read as rCAG RNA binder 24, LEDGF integ inh 7, DNMT1 inh 87*, MBD2 DNA inh -4, PG9 binder -1, UHRF1 binding -4, DNMT1 inh conf 11 and DNMT1 interf -1.
`Cn1cc(C(=O)OCC(=O)Nc2ccccc2)c2ccccc21` gave rCAG RNA binder 1, LEDGF integ inh 4, DNMT1 inh 0, MBD2 DNA inh 2, PG9 binder 1 and UHRF1 binding 1.
Screening COc1cccc(NC2=NCCS2)c1 returned rCAG RNA binder 0, LEDGF integ inh -2, MBD2 DNA inh 1, PG9 binder 0 and UHRF1 binding 2.
For O=C(c1ccccc1)N1Cc2cc(Br)ccc2-n2nncc2C1 the results were rCAG RNA binder 2, LEDGF integ inh -1, MBD2 DNA inh -4, PG9 binder 0 and UHRF1 binding 1.
For O=C1NC(=O)N(Cc2ccc(F)cc2)C(=O)/C1=C\c1ccoc1 the results were rCAG RNA binder 48*, LEDGF integ inh 13, DNMT1 inh 88*, MBD2 DNA inh -3, PG9 binder 2, UHRF1 binding 8, DNMT1 inh conf 3, DNMT1 interf -1, rCAG bind conf 38* and dCAG dye counter 11*.
Cc1ccc(S(=O)(=O)Cc2ccc(C(=O)N3CCC4(CC3)OCCO4)o2)cc1 was read as rCAG RNA binder 4, LEDGF integ inh 10, DNMT1 inh 58*, MBD2 DNA inh 0, PG9 binder 0, UHRF1 binding 11, DNMT1 inh conf 1 and DNMT1 interf 3.
C/C(=N\NC(=O)c1ccccc1O)c1c(O)n(Cc2ccccc2)c(=O)[nH]c1=O was read as rCAG RNA binder 86*, LEDGF integ inh 2, DNMT1 inh -4, MBD2 DNA inh -7, PG9 binder 0 and UHRF1 binding -4.
O=C1NC(=O)C(=Cc2ccco2)C(=O)N1 was read as rCAG RNA binder 2, LEDGF integ inh 8, DNMT1 inh 82*, MBD2 DNA inh -1, PG9 binder -1 and UHRF1 binding 14.
COC(=O)C1=C(c2ccc(S(C)(=O)=O)cc2)C[C@@H]2CC[C@H]1N2C(=O)N1CCOCC1 was read as rCAG RNA binder -5, LEDGF integ inh 2, DNMT1 inh 67*, MBD2 DNA inh 2, PG9 binder -1, UHRF1 binding 3, DNMT1 inh conf 1 and DNMT1 interf 0.
For COC(=O)c1c(N)n(Cc2ccc(OC)cc2)c2nc3ccccc3nc12 the results were rCAG RNA binder 8, LEDGF integ inh 0, DNMT1 inh 70*, MBD2 DNA inh -2, PG9 binder 2, UHRF1 binding -5, DNMT1 inh conf 1 and DNMT1 interf 0.
For C[C@]12CC[C@@H](O)CC1=CCC1C2CC[C@@]2(C)C1CC[C@@H]2N (stereo partly specified) the results were rCAG RNA binder 5, LEDGF integ inh 1, DNMT1 inh 81*, MBD2 DNA inh 0, PG9 binder -2, UHRF1 binding 3, DNMT1 inh conf 1 and DNMT1 interf 2.
`CC(C)C(C(=O)NC(C)(C)C)N1C(=O)CN=C(c2ccccc2)c2ccccc21` (stereo unspecified) gave rCAG RNA binder 3, LEDGF integ inh -5, MBD2 DNA inh -1 and UHRF1 binding 0.
Screening O=c1[nH]c2ccccc2n1C1CCN(CCCC(c2ccc(F)cc2)c2ccc(F)cc2)CC1 returned rCAG RNA binder 4, LEDGF integ inh 0, DNMT1 inh -13, MBD2 DNA inh 0, PG9 binder 0 and UHRF1 binding -1.
CCN(C(=O)COC(=O)Cc1ccccc1)c1c(N)n(Cc2ccccc2)c(=O)[nH]c1=O was read as rCAG RNA binder 0, LEDGF integ inh -8, DNMT1 inh 86*, MBD2 DNA inh 0, PG9 binder 0, UHRF1 binding -3, DNMT1 inh conf 4 and DNMT1 interf 3.
For O=C(CN1C(=O)[C@@H](Cc2ccc(O)cc2)N=C(c2ccccc2)c2ccccc21)NC1CCCCC1 the results were rCAG RNA binder 4, LEDGF integ inh 0, MBD2 DNA inh -3 and UHRF1 binding -1.
CN(C)CCN=Cc1c(O)n(Cc2ccco2)c(=O)[nH]c1=O was read as rCAG RNA binder -1, LEDGF integ inh -1, DNMT1 inh 2, MBD2 DNA inh 0, PG9 binder 0 and UHRF1 binding 3.
For CC1Oc2cc3c(-c4c(O)cc(O)c5c(O)c6c(cc45)OC(C)C(C)C6=O)c(O)cc(O)c3c(O)c2C(=O)C1C (stereo unspecified) the results were DNMT1 inh 60*.
Screening O=C1NC(=O)C(=Cc2ccc(Sc3ccccc3)o2)C(=O)N1 returned rCAG RNA binder 7, LEDGF integ inh 3, DNMT1 inh 12, MBD2 DNA inh -5, PG9 binder 4 and UHRF1 binding -2.
Nc1c(C(=O)OCC2CCCO2)c2nc3ccccc3nc2n1Cc1cccs1 (stereo unspecified) was read as rCAG RNA binder 3, LEDGF integ inh 11, DNMT1 inh 73*, MBD2 DNA inh -7, PG9 binder 0, UHRF1 binding -8, DNMT1 inh conf 0 and DNMT1 interf 2.
O=[N+]([O-])c1ccc(Cl)c([N+](=O)[O-])c1 was read as rCAG RNA binder 1, LEDGF integ inh 3, DNMT1 inh 10, MBD2 DNA inh 3, PG9 binder -2 and UHRF1 binding -1.
For O=C(NCCN1CCC2(CC1)C(=O)NCN2c1ccccc1)c1ccc2ccccc2c1 the results were rCAG RNA binder 2, LEDGF integ inh -4, MBD2 DNA inh 0, PG9 binder -2 and UHRF1 binding -1.
Screening C=CCN1C(=O)/C(=C/c2ccc3c(c2)CCCN3CCC)C(=O)NC1=S returned rCAG RNA binder 23, LEDGF integ inh -1, DNMT1 inh 2, MBD2 DNA inh 3, PG9 binder -1 and UHRF1 binding 4.
